Laboratory results published in PubChem BioAssay.
Values without a mark were called inactive. The rule behind the calls is not given here.

biological target: Pantothenate synthetase (Mycobacterium tuberculosis (strain ATCC 25618 / H37Rv)) (UniProt P9WIL5); assay: Coupled enzyme confirmation of inhibitors against recombinant Mtb PanC (AID 375); conditions: coupled enzyme assay; at 10 µM, active compounds read high;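 note: 0% = full reaction with vehicle and 100% = no enzyme background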
Sequence (P9WIL5 whole entry, looked up): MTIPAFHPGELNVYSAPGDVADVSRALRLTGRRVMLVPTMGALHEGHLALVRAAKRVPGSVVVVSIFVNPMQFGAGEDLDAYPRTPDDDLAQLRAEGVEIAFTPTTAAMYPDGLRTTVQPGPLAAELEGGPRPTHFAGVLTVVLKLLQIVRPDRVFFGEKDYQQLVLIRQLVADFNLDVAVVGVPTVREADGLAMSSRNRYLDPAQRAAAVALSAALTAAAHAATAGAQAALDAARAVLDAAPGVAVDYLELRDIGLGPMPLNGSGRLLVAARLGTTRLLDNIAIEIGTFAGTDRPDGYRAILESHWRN

SMILES	inhibition [%]
Cc1n[nH]c(C)c1S(=O)(=O)N1CCN(c2ccccn2)CC1	2
COc1ccc(-n2c(=O)c3c4c(sc3n3cnnc23)CC(C)CC4)cc1 (stereo not given)	1
CCN(C(=O)c1cc(Cl)ccc1OC)c1ccccc1	0
Cn1cnc(S(=O)(=O)Nc2ccc(C(F)(F)F)cc2)c1	0
O=C1CCCC2=C1C1(CCCC1)N=C(Nc1nc3ccccc3s1)N2	10
CCCCCSc1nc2c(cnn2-c2ccccc2)c(=O)[nH]1	11
CC1CCN(S(=O)(=O)c2ccc(Br)s2)CC1	0
CN(C)Cc1c(O)ccc2oc(Cc3ccccc3)cc12	8
CCOC(=O)N1CCN(C(=O)COc2cc(=O)n(C)c3ccccc23)CC1	0
CCCCc1ccc(NC(=O)N[C@H](C(=O)O)C(C)CC)cc1 (stereo not given in full)	0
Oc1c(Cl)cc(Cl)cc1CNc1ccc(Br)cn1	4
COc1cc(NC(=O)C2CCCN2S(=O)(=O)c2cccc3cccnc23)cc(OC)c1OC (stereo not given)	0
Cc1cc(C)cc(-n2nnc(C(=O)NCc3ccco3)c2N)c1	0
CCOC(=O)CSc1cn2c(n1)CCC2	3
CCOC(=O)N1CCC(N2C(=O)c3ccccc3C2Nc2cc(Cl)c(OC)cc2OC)CC1 (stereo not given)	0
C1=CC2CC1CC2CN1CCN(c2ccccc2)CC1 (stereo not given)	5
COc1ccc(/C=C(/C#N)c2cccnc2)cc1OC	8
CN(C)C(=O)N1CCN(C(=O)c2ccco2)CC1	0
COc1ccc(-c2nc(C#N)c(N3CCOCC3)o2)cc1OC	0
CCn1c(=O)cc(SCC(=O)Nc2ccc3c(c2)OCO3)c2ccccc21	0

SMILES	inhibition [%]
COc1ccccc1S(=O)(=O)Cc1ccc(C(=O)N2CCN(c3ccccn3)CC2)o1	0
O=S(=O)(CCOc1ccccc1)c1nc2ccccc2[nH]1	0
COc1ccc(S(=O)(=O)N(C)c2ccc(C(=O)N3CCOCC3)cc2)cc1	0
Cn1cc(C2NC(=O)c3c(sc4c3CCCC4)N2)c2ccccc21 (stereo not given)	0
COc1ccc(N2CCN(CCCNC(=O)C3(S(=O)(=O)c4ccc(Cl)cc4)CC3)CC2)cc1	0
CC(NC(=O)Nc1nccs1)(C(F)(F)F)C(F)(F)F	5
COc1cccc(C(=O)Nc2cc(NC(=O)c3ccco3)ccc2OC)c1	3
O=C(COc1ccccc1)NCCSCc1ccco1	0
CCN(CC)c1ccc2c(C)c(-c3ccc(N)cc3)c(=O)oc2c1	10
Cn1c(=O)c2c(nc(N3CCN(c4ccccc4)CC3)n2CCCc2ccccc2)n(C)c1=O	0
CC(C)(C)c1ccc(-c2nnc(SCCC#N)n2C2CCCC2)cc1	0
CCOC(=O)c1cccc(NC(=O)CSc2nnc(C3CCCCC3)n2C)c1	2
CCOC(=O)C1CSc2[nH]c(=O)sc2C1c1ccccc1 (stereo not given)	0
CCCN(CCC)S(=O)(=O)c1ccc(C(=O)O)cc1	0
Cc1cccc(-c2cc3nc4c(c(N5CCOCC5)n3n2)CCCC4)c1	0
O=C(O)CCN1C(=O)c2ccccc2C1=O	6
O=C(CCNC(=O)Cn1ccc2ccccc2c1=O)NCCN1CCc2ccccc2C1	3
COc1cccc(OC)c1C(=O)N1CCOCC1	12
CCCCOc1cccc(NC(=O)CSc2nccn2C)c1	2
Cc1ccc(C)c(-n2nnnc2SCC(=O)NCCC2=CCCCC2)c1	3
